Structures are written as SMILES. Inconclusive results are not listed. Values without a mark were called inactive. Calls of active or inactive are those of the source. Unless noted, calls follow the shape of the dose curve; as a rule, active = well fitted inhibition curve with a large enough effect; inconclusive = small, poorly fitted or top-dose-only effect; inactive = flat fitted curve, though single readings scatter.

In one assay the test system is AA1029. Description: qHTS profiling for inhibitors of Plasmodium falciparum proliferation (AID 504749). Also: nearly all actives have a fitted effect of over 60% in size. Also: potency is read from the fitted curve at half-maximal effect. The conditions noted are these: P. falciparum in erythrocytes, SYBR Green DNA, 72 h; series mostly up to 28.7 µM. The method, boiled down: (§1)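 SYBR Green fluorescence of parasite DNA, read after lysis and overnight dark incubation, measured growth over 72 h in erythrocyte culture at 0.3% parasitemia and 2.5% hematocrit. Data normalised to DMSO and 0.29 uM artemisinin, with plate-drift correction.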

For another assay, the system named is AS120. The description is as above. The conditions noted are these: P. falciparum in erythrocytes, SYBR Green DNA, 72 h; series mostly up to 28.7 µM. The method, boiled down:
as §1

In another assay the test system is ATS189. Described as above. The conditions noted are these: P. falciparum in erythrocytes, SYBR Green DNA, 72 h; series mostly up to 28.7 µM. A digest of the protocol: as §1
Another assay relates to C2A. The description is as above. The conditions noted are these: P. falciparum in erythrocytes, SYBR Green DNA, 72 h; series mostly up to 28.7 µM. The method, boiled down: as §1
The next assay has as its system CP194. Described as above. The conditions noted are these: P. falciparum in erythrocytes, SYBR Green DNA, 72 h; series mostly up to 28.7 µM. A digest of the protocol: as §1
For a further assay, the system named is CP201. Described as above. The conditions noted are these: P. falciparum in erythrocytes, SYBR Green DNA, 72 h; series mostly up to 28.7 µM. A digest of the protocol: as §1
In another assay the test system is CP203. The description is as above. The conditions noted are these: P. falciparum in erythrocytes, SYBR Green DNA, 72 h; series mostly up to 28.7 µM. A digest of the protocol:
as §1

The next assay deals with CP217. The assay is described as above. The conditions noted are these: P. falciparum in erythrocytes, SYBR Green DNA, 72 h; series mostly up to 28.7 µM. The method, boiled down: as §1
The next assay deals with CP237. Described as above. The conditions noted are these: P. falciparum in erythrocytes, SYBR Green DNA, 72 h; series mostly up to 28.7 µM. The method, boiled down: as §1
The next assay concerns CP250. Described as above. The conditions noted are these: P. falciparum in erythrocytes, SYBR Green DNA, 72 h; series mostly up to 28.7 µM. A digest of the protocol:
as §1

The next assay concerns CP256. Described as above. The conditions noted are these: P. falciparum in erythrocytes, SYBR Green DNA, 72 h; series mostly up to 28.7 µM. A digest of the protocol: as §1
The test system of another assay is CP268. The description is as above. The conditions noted are these: P. falciparum in erythrocytes, SYBR Green DNA, 72 h; series mostly up to 28.7 µM. The method, boiled down: as §1
The subject of the next assay is CP297. The assay is described as above. The conditions noted are these: P. falciparum in erythrocytes, SYBR Green DNA, 72 h; series mostly up to 28.7 µM. The method, boiled down:
as §1

The test system of the next assay is CP305. Described as above. The conditions noted are these: P. falciparum in erythrocytes, SYBR Green DNA, 72 h; series mostly up to 28.7 µM. The method, boiled down: as §1
The subject of the next assay is CP325. The assay is described as above. The conditions noted are these: P. falciparum in erythrocytes, SYBR Green DNA, 72 h; series mostly up to 28.7 µM. A digest of the protocol: as §1
Another assay has as its system HB3. Described as above. The conditions noted are these: P. falciparum in erythrocytes, SYBR Green DNA, 72 h; series mostly up to 28.7 µM. A digest of the protocol:
as §1

The next assay relates to PC15. The description is as above. The conditions noted are these: P. falciparum in erythrocytes, SYBR Green DNA, 72 h; series mostly up to 28.7 µM. A digest of the protocol:
as §1

A further assay relates to PC49. The description is as above. The conditions noted are these: P. falciparum in erythrocytes, SYBR Green DNA, 72 h; series mostly up to 28.7 µM. The method, boiled down: as §1
A further assay has as its system TAB109. The description is as above. The conditions noted are these: P. falciparum in erythrocytes, SYBR Green DNA, 72 h; series mostly up to 28.7 µM. The method, boiled down: as §1
Assay [1] is described as follows: S16 Schwann cell PMP22 intronic element beta-lactamase assay (AID 624044; calls by dose curve; also: nearly all actives have a fitted effect of over 15% in size). The conditions noted are these: S16 rat Schwann cells, PMP22 element beta-lactamase FRET, 24 h; ratio activity, negative = inhibition: at 38.3 µM (top of the series). The method, boiled down:
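Beta-lactamase reporter under a PMP22 intronic regulatory element in stable S16 rat Schwann cells; 24 h compound exposure. 460 nm blue signal normalized between DMSO (0%) and potassium clavulanate, with 535 nm FRET tracking viability; curves classed by r2 and response.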

As for `C[C@@H]1CC2C3CCC4=CC(=O)C=C[C@]4(C)[C@@]3(F)[C@@H](O)C[C@]2(C)[C@@]1(O)C(=O)COC(=O)c1cccc(S(=O)(=O)O)c1` (stereo partly drawn), the Potency entry with AA1029, in the assay on AS120, with ATS189, with C2A, in the assay on CP194 and in the assay with CP201 was “inactive” each time. The Potency result in the assay with CP203, in the assay with CP217, in the assay with CP237, in the assay with CP250, in the assay on CP256 and in the assay with CP268 was “inactive” each time. The Potency result in the assay on CP297, in the assay with CP305, in the assay on CP325, in the assay with HB3, with PC15 and in the assay on PC49 was “inactive” in each case. Also, the Potency entry in the assay with TAB109 is “inactive”.

Turning to `Nc1nc(/C(=C/CC(=O)O)C(=O)NC2C(=O)N3C(C(=O)O)=CCSC23)cs1` (stereo not drawn), the Potency result (in assay [1]; with AA1029; in the assay on AS120; with ATS189; with C2A; with CP194) was “inactive” throughout. Moreover, the Potency entry in the assay on CP201, in the assay on CP217, in the assay with CP237, in the assay on CP250, in the assay on CP256 and with CP268 was “inactive” in each case. Further, the Potency result in the assay on CP297, in the assay with CP305, with CP325, with PC15, in the assay with PC49 and with TAB109 was “inactive” in each case.

As to `C[C@@H](O)[C@@H]1C(=O)N2C(C(=O)O)=C([C@H]3CCCO3)S[C@H]12`, the Potency result (in [1]; in the assay on AA1029; with AS120; in the assay on ATS189; in the assay with C2A; in the assay with CP194) was “inactive” in each case. Also, the Potency entry in the assay with CP203, in the assay with CP217, in the assay on CP237, in the assay on CP250, in the assay with CP256 and in the assay with CP268 was “inactive” each time. For the same compound, the Potency result with CP297, in the assay on CP305, in the assay with CP325, with HB3, with PC15 and with PC49 was “inactive” each time. The Potency entry with TAB109 is “inactive”.

For the compound `Clc1ccc(CS[C@@H](Cn2ccnc2)c2ccc(Cl)cc2Cl)cc1`, in [1], the Potency entry is “inactive”. The Potency was 3.55 µM (active) in the assay on AA1029; 1.26 µM (active) with AS120; 3.16 µM (active) with ATS189; 5.1 µM (active) with CP194; 4.55 µM (active) in the assay on CP203; 3.16 µM (active) with CP217. Further, the Potency in the assay with CP237 is 1.78 µM (active); with CP297, 3.22 µM (active); with HB3, 3.98 µM (active); in the assay on PC15 it was 3.55 µM (active); in the assay on TAB109 it was 3.55 µM (active).

Take `C=C[C@@]1(C)C[C@H](OC(=O)CSC(C)(C)CNC(=O)[C@@H](N)C(C)C)[C@@]2(C)C(C)CC[C@@]3(CCC(=O)[C@@H]32)[C@H](C)[C@H]1O` (stereo partly drawn): the Potency entry in assay [1] is “inactive”. For the same compound, the Potency in the assay with AA1029 was 1.58 µM (active); with AS120 it was 3.55 µM (active); in the assay with ATS189, 11.2 µM (active); with C2A, 5.01 µM (active); in the assay with CP194, 1.9 µM (active); in the assay on CP203 it was 1.07 µM (active). Also, the Potency in the assay with CP217 was 5.62 µM (active); in the assay with CP237, 1.41 µM (active); in the assay on CP256 it was 0.316 µM (active); in the assay on CP268, 3.01 µM (active); in the assay on CP297 it was 2.39 µM (active); in the assay on CP305, 0.379 µM (active). Moreover, the results for the Potency in the assay with CP325 and in the assay with TAB109 were 0.213 µM (active) and 0.891 µM (active), respectively.

Consider `CNC1C(O)C(OC2C(NC(=O)C(O)CN)CC(N)C(OC3OC(CN)C(O)C(O)C3O)C2O)OCC1(C)O` (stereo not drawn), for which the Potency result (in assay [1]; in the assay with AA1029; in the assay on AS120; with ATS189; in the assay on C2A; in the assay on CP194) was “inactive” each time. Further, the Potency entry in the assay with CP201, in the assay with CP203, in the assay with CP217, in the assay on CP237, in the assay on CP250 and with CP256 was “inactive” each time. Also, the Potency entry in the assay on CP268, in the assay with CP297, in the assay with CP305, in the assay on CP325, in the assay on HB3 and in the assay with PC15 was “inactive” in each case. In addition, the Potency result in the assay on PC49 and with TAB109 was “inactive” in each case.

These data come from PubChem BioAssay (NCATS).
